# From the OligoGym collection
# Key:
# Test in all cases: pooled miR-30 sensor sort-seq; sequence = guide strand
# Conditions in all cases: shRNA
# PDIA5 = molecular target: PDIA5
# PDZD4 = molecular target: PDZD4
# PDLIM4 = molecular target: PDLIM4
# PDP1 = molecular target: PDP1
# PGLYRP2 = molecular target: PGLYRP2
# PION = molecular target: PION
# PML = molecular target: PML
# POLR3B = molecular target: POLR3B
# PPIP5K1 = molecular target: PPIP5K1
# PPY = molecular target: PPY
# PPP2R4 = molecular target: PPP2R4
# PPP3R1 = molecular target: PPP3R1
# PPP2R2B = molecular target: PPP2R2B
# PQLC1 = molecular target: PQLC1
# PRADC1 = molecular target: PRADC1
# PRAMEF6 = molecular target: PRAMEF6
# PRB2 = molecular target: PRB2
# Further: reference of the scale not given here.
sequence,measurement,setting,value
TACTTTTCTGCGAACTTCCCAT,sensor-assay potency score (higher = more potent),PDIA5,-0.283
TTCACTTTCCACTCCATGCGCG,sensor-assay potency score (higher = more potent),PDZD4,-0.515
TACACCGCCACCACGTCGTAGC,sensor-assay potency score (higher = more potent),PDLIM4,-0.286
TCGTCGGTCGTCATACCGCTGC,sensor-assay potency score (higher = more potent),PDZD4,-0.818
TCACTTTGTACTGCTCCTCCGG,sensor-assay potency score (higher = more potent),PDZD4,-0.937
TACTGGAACAAGAACCGTCCTT,sensor-assay potency score (higher = more potent),PDIA5,0.0118
TAGAACATGACCAAGGTGTGTT,sensor-assay potency score (higher = more potent),PDIA5,0.669
AAAGAAGTAACCACGCTGCTTG,sensor-assay potency score (higher = more potent),PDLIM4,0.146
TAGAACTGACATTTTTGCCGTC,sensor-assay potency score (higher = more potent),PDP1,0.378
TATTCATTGTCATTCAACTGGT,sensor-assay potency score (higher = more potent),PDP1,-0.478
TACAACATGAGAATTGAACTGA,sensor-assay potency score (higher = more potent),PDP1,1.04
AGACAGTGTGAGGTGATCGTGG,sensor-assay potency score (higher = more potent),PDLIM4,-1.1
TGCATTTTCAATCTCTAGCAAA,sensor-assay potency score (higher = more potent),PDP1,-1.4
TGAGCTCTGTGCTCTCACCATT,sensor-assay potency score (higher = more potent),PDLIM4,-1.16
TTGCAGGCCAAACTTGCGCAGG,sensor-assay potency score (higher = more potent),PDZD4,-1.4
TTTGACACAGTCAACAGCGGCA,sensor-assay potency score (higher = more potent),PDIA5,-0.283
TGAAACTGTATTCATTAGCTTT,sensor-assay potency score (higher = more potent),PDP1,-0.926
TTGATCTCCAGGAGCTCACGGT,sensor-assay potency score (higher = more potent),PDZD4,-0.853
TCGTCGTCGGTCGTCATACCGC,sensor-assay potency score (higher = more potent),PDZD4,-1.57
TTGTGAGGGACTGGAAAGCGAG,sensor-assay potency score (higher = more potent),PDLIM4,-1.61
ATGATTGTAATGTCATCTCTGT,sensor-assay potency score (higher = more potent),PDP1,0.0872
TTTAAGGATGCTATTGACTTGT,sensor-assay potency score (higher = more potent),PDP1,0.228
TTTTGAAGGTCAATGCTCCATT,sensor-assay potency score (higher = more potent),PDP1,-0.4
TCACTGCACATGAAGCACTCGG,sensor-assay potency score (higher = more potent),PDLIM4,-0.799
TAGAGCTTGTCCCGTGCCTTGA,sensor-assay potency score (higher = more potent),PDLIM4,-0.615
TACACCGTTAATCTGGATGATG,sensor-assay potency score (higher = more potent),PDZD4,-1.18
TTGTCATTCAACTGGTCTGGGC,sensor-assay potency score (higher = more potent),PDP1,-1.11
TCATCCAGGAAGTCATCCCGGT,sensor-assay potency score (higher = more potent),PDZD4,-0.501
TTGAACTGAACTACAATGATTG,sensor-assay potency score (higher = more potent),PDP1,-0.787
TTTGGCTGCAATGCTGTTGGGA,sensor-assay potency score (higher = more potent),PDZD4,-0.7
TCAGGATCGATGTGGATCCTGT,sensor-assay potency score (higher = more potent),PDLIM4,-1.13
TTGTCCATATGGAGATCCCAGG,sensor-assay potency score (higher = more potent),PDLIM4,-1.39
TCGGAGCCCAGGTCGACTCTGC,sensor-assay potency score (higher = more potent),PDLIM4,-1.11
TATTATAGTAGTATCTTTTTAA,sensor-assay potency score (higher = more potent),PDP1,-1.01
TTAGGAGGAATAAACTTGGTAT,sensor-assay potency score (higher = more potent),PDP1,-0.0779
TCTGGGTCTGGGAACCTCGGAG,sensor-assay potency score (higher = more potent),PGLYRP2,-0.74
TTGGCTCATGCACTGAAGCTGG,sensor-assay potency score (higher = more potent),PGLYRP2,-0.819
TTCTTTAGTAGACTGAACTAAA,sensor-assay potency score (higher = more potent),PION,-0.809
TAACATACACACAAACTTCCTG,sensor-assay potency score (higher = more potent),PION,0.883
TTCGGCATCTGAGTCTTCCGAG,sensor-assay potency score (higher = more potent),PML,0.322
TTGACAATTATGTAGGGTCTGC,sensor-assay potency score (higher = more potent),POLR3B,-0.266
TAAAGCATGATGACAATCTGGG,sensor-assay potency score (higher = more potent),PPIP5K1,0.285
TAACAGAGCCACGCAGGTGGAC,sensor-assay potency score (higher = more potent),PPY,-1.08
TTCTCATCCACAAAGTGTCTGG,sensor-assay potency score (higher = more potent),PPP2R4,-0.351
TTCATCTCGGTAATAAACAGGA,sensor-assay potency score (higher = more potent),PPP2R4,0.112
TTTTGTCTACAATTTGCTGTAA,sensor-assay potency score (higher = more potent),PPP3R1,-0.67
TTTAGGTAAACAGCCACCTCAG,sensor-assay potency score (higher = more potent),PPP2R4,-0.616
TATCTACGGAGATCAGCTGCAT,sensor-assay potency score (higher = more potent),PPY,0.435
TCTGGTGTGGCATTGTCCCCTG,sensor-assay potency score (higher = more potent),PPY,0.0817
TTTTGGAATGATGAAGTTCTGA,sensor-assay potency score (higher = more potent),PPP2R4,-0.939
TGATGTATCTACGGAGATCAGC,sensor-assay potency score (higher = more potent),PPY,-1.04
TTTTACTCTCCTGCTCTCGTTG,sensor-assay potency score (higher = more potent),PPP2R2B,-0.655
TTGAGGGTAAGGATGAATCCGA,sensor-assay potency score (higher = more potent),PPP2R4,-0.403
TGTATCTACGGAGATCAGCTGC,sensor-assay potency score (higher = more potent),PPY,0.303
ATCAGCTGCATACTGGGCCATC,sensor-assay potency score (higher = more potent),PPY,-1.61
TTATCTGCATTTATTATGGTTT,sensor-assay potency score (higher = more potent),PPP3R1,-0.79
TCCTCTTTGTGTCTTTTCCCAT,sensor-assay potency score (higher = more potent),PPY,-1.36
TAAAATCACAACTAGCACTTAA,sensor-assay potency score (higher = more potent),PPP3R1,-0.328
TCTCCTTTGACACTGAACTGAG,sensor-assay potency score (higher = more potent),PPP3R1,-0.401
TTCTTCTATTTCTAAACTCTTC,sensor-assay potency score (higher = more potent),PPP2R2B,-0.752
TTACTCGCTGTACTAAAGGATT,sensor-assay potency score (higher = more potent),PPP3R1,-1.35
TATTTGGTCATCCACCCGGAGC,sensor-assay potency score (higher = more potent),PPP2R4,-1.25
ATCTACGGAGATCAGCTGCATA,sensor-assay potency score (higher = more potent),PPY,-1.14
TTAAATCTCTTTCCTAGCCTTT,sensor-assay potency score (higher = more potent),PPP3R1,-0.556
TTTAATCTGAACAGCAATGAGG,sensor-assay potency score (higher = more potent),PPP2R4,-0.87
AGCATGTTGATGTATCTACGGA,sensor-assay potency score (higher = more potent),PPY,-1.31
TTGAAGTGCTGGATCACAGGGA,sensor-assay potency score (higher = more potent),PPP2R4,1.03
TACTGGGCCATCTGCTCTGGTG,sensor-assay potency score (higher = more potent),PPY,-1.25
TGTTGATGTATCTACGGAGATC,sensor-assay potency score (higher = more potent),PPY,-1.64
TCGAAGTCCAGGAAGGACCGCC,sensor-assay potency score (higher = more potent),PQLC1,-0.0699
TTTTTGTGGATATCTAGGCCAC,sensor-assay potency score (higher = more potent),PPP3R1,-0.626
TTGAAGACAATAGCTATTTGGT,sensor-assay potency score (higher = more potent),PPP2R4,-0.254
TGGAACTGTGTGGATCTCCTTT,sensor-assay potency score (higher = more potent),PPP2R4,-1.01
TGTAGTAACAGAGCCACGCAGG,sensor-assay potency score (higher = more potent),PPY,-1.22
AATATAGCCATCTTTATCCATG,sensor-assay potency score (higher = more potent),PPP3R1,-1.54
TTTGGAATGATGAAGTTCTGAG,sensor-assay potency score (higher = more potent),PPP2R4,-0.0141
TTCAATAACACTTAGTTGGCTT,sensor-assay potency score (higher = more potent),PPP3R1,0.15
TCTGCTTCCTCGGAGACTCTGT,sensor-assay potency score (higher = more potent),PPP2R4,0.193
TTTGCTGTAACTGTGTATCTTT,sensor-assay potency score (higher = more potent),PPP3R1,0.559
TAGCCTTTTAATTTCATCCGCA,sensor-assay potency score (higher = more potent),PPP3R1,0.489
TTGACGGTCAAGTAGTCCCTGG,sensor-assay potency score (higher = more potent),PPP2R2B,-0.065
TTTGTCTACAATTTGCTGTAAC,sensor-assay potency score (higher = more potent),PPP3R1,-1.15
ATGCTGGTGACATTGACTGGGA,sensor-assay potency score (higher = more potent),PRADC1,-1
TGAATCTGCTCATACCTTGTGT,sensor-assay potency score (higher = more potent),PRADC1,-0.084
AAGTCCAGGAAGGACCGCCTGG,sensor-assay potency score (higher = more potent),PQLC1,-1.26
TTCTTCATCCTTGCTATCTGCA,sensor-assay potency score (higher = more potent),PQLC1,-0.201
TTGGGTAAGCAGTGCATCCAGC,sensor-assay potency score (higher = more potent),PRAMEF6,-0.474
TTTGTTTCGGGTTCTAGCCAGA,sensor-assay potency score (higher = more potent),PRADC1,-0.698
TCTTGTAGCATGAGACACCCTT,sensor-assay potency score (higher = more potent),PRADC1,-0.0908
TAGGTGGAGAAGCCGTCGGCGT,sensor-assay potency score (higher = more potent),PQLC1,-1.4
TGGCTTTCCTGCTATTAGGGAG,sensor-assay potency score (higher = more potent),PRB2,-0.778
TTGTGTGAAAGATACCACCAAA,sensor-assay potency score (higher = more potent),PRADC1,-1.24
TTCGGGACTTGTTGTCTCCTTG,sensor-assay potency score (higher = more potent),PRB2,-0.146
TTGACTTCTTCATCCTTGCTAT,sensor-assay potency score (higher = more potent),PQLC1,0.0479
ATGAGCACCATCTTGATGCTCA,sensor-assay potency score (higher = more potent),PQLC1,-0.811
TTTTGTTTCGGGTTCTAGCCAG,sensor-assay potency score (higher = more potent),PRADC1,-0.533
TTGGAGGCAGCACAGCTTGAGG,sensor-assay potency score (higher = more potent),PRAMEF6,-1.39
TTTTGGAGGCAGCACAGCTTGA,sensor-assay potency score (higher = more potent),PRAMEF6,-1.46
TAGCATGAGACACCCTTGGGGG,sensor-assay potency score (higher = more potent),PRADC1,-0.696
TATTGTGAGGACCTTTAACGAG,sensor-assay potency score (higher = more potent),PRAMEF6,-1.02
TGCACGTAGTCCGAGAAGCTGC,sensor-assay potency score (higher = more potent),PQLC1,-1.19
TCAGCATCATAACTCTCCCGGG,sensor-assay potency score (higher = more potent),PRAMEF6,-0.662
TTGAGGATTGTTGCCTTCTTGT,sensor-assay potency score (higher = more potent),PRB2,-0.928
AACCTTGACTTCTTCATCCTTG,sensor-assay potency score (higher = more potent),PQLC1,0.292
TTGAGGCTGGTTGCCTCCTTGT,sensor-assay potency score (higher = more potent),PRB2,-1.75
TGGATGAAGAAACCGTTGCTGA,sensor-assay potency score (higher = more potent),PRADC1,-1.26
TACAGCTCCACGCATAAGTTTT,sensor-assay potency score (higher = more potent),PRAMEF6,-1.43
TTAGTTATTGTGAGGACCTTTA,sensor-assay potency score (higher = more potent),PRAMEF6,-0.654
GAGGAGATCGAGAACTTCGGGA,sensor-assay potency score (higher = more potent),PRB2,-0.989
TCTGCAGCTGTAAAGGAGCGGC,sensor-assay potency score (higher = more potent),PQLC1,-0.795
TAGTCCGAGAAGCTGCTCCACT,sensor-assay potency score (higher = more potent),PQLC1,-0.969
TTGATGCTCATGCCCTCCGTGG,sensor-assay potency score (higher = more potent),PQLC1,-1.49
TAAACCACTCCAACAACTGCTG,sensor-assay potency score (higher = more potent),PRADC1,0.158
ATCAGCATCATAACTCTCCCGG,sensor-assay potency score (higher = more potent),PRAMEF6,-0.511
TTGGACAGTCCTGCACTGGTGT,sensor-assay potency score (higher = more potent),PRAMEF6,-0.525
AGGAGATCGAGAACTTCGGGAC,sensor-assay potency score (higher = more potent),PRB2,-1.14
TTGGGACTTGTTGTCTCCTTGT,sensor-assay potency score (higher = more potent),PRB2,-0.258
TCATGTAGCCGTCTCGGCCGAG,sensor-assay potency score (higher = more potent),PRADC1,-1.06
AAAGATACCACCAAAGTCCTTG,sensor-assay potency score (higher = more potent),PRADC1,0.163
TTCGGGACTTGCTGCCTCCTTG,sensor-assay potency score (higher = more potent),PRB2,-0.944
